# Only some compounds are listed: those with a hit (about 2.3% of all), similar ones and a draw of the others.
# Jurkat NFkB inh: inhibitors of the PMA/ionomycin-induced NF-kB reporter in Jurkat cells; PMA/ionomycin-induced NF-kB luciferase reporter, luminescence; inhibition, % at 4 µM; 330,000 compounds, 0.53% hits; in the data active = inhibition above about 50%
# 697 NFkB inh: inhibitors of the PMA/ionomycin-induced NF-kB reporter in 697 B cells | 697 B-cell NF-kB luciferase reporter, 16 h | 330,000 compounds, 0.33% hits | inhibition, % at 4 µM; in the data active = inhibition above about 35%
# Shn3 inh set2: reduces Shn3 3'UTR luciferase signal in osteoblasts | Clone20 osteoblast Shn3 3'UTR firefly luciferase, 24 h | inhibition, % at 12.5 µM | 360,000 compounds, 0.52% hits | AID 588674;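 active = mean inhibition of at least 75% with every replicate also reaching 75%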;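 note: 0% = median of neutral control wells and 100% = pilot-screen positive control compound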
# LMP1 NFkB inh: reduces LMP1-driven NF-kappaB luciferase signal; LMP1-induced NF-kappaB luciferase reporter cells, luminescence; inhibition, % at 12.5 µM; 350,000 compounds, 0.69% hits; AID 504558; in the data active = inhibition above about 41%;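 note: 0% = neutral control wells and 100% = reference inhibitor control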
# MITF TRPM1 inh: inhibitors of MITF-driven TRPM1 promoter in melanoma cells. 330,000 compounds, 0.83% hits. inhibition, % at 12.5 µM. SK-MEL-5 TRPM1 promoter luciferase, 24 h;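 active = mean inhibition across replicates of 60% or more, whatever share of single replicates reaches that level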
# Gli-Sufu block: blocks Gli-Sufu signaling in a luciferase reporter. Sufu-KO-LIGHT fibroblasts, Gli luciferase reporter luminescence. inhibition, % at 5 µM. 340,000 compounds, 0.74% hits;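 active = inhibition above about 55%, limit read from the data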;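 note: 0% = DMSO-treated cells and 100% = wells with medium but no cells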
# Gli-Sufu confirm: confirmation of Gli-SUFU pathway antagonists | shares compounds with Gli-Sufu block | Sufu-KO-LIGHT cells, Gli luciferase reporter, luminescence | inhibition, % at 5 µM | 2,500 compounds, 40% hits;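 active = mean inhibition at 5 µM reaching about 45%, limit read from the data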;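 note: plate controls were DMSO-treated cells for no effect and wells lacking cells for full effect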
# Gli cytotox: cytotoxicity counter-screen for Gli-SUFU antagonists; Sufu-KO-LIGHT cells cytotoxicity, ATP luminescence; shares compounds with Gli-Sufu block; cytotoxicity, % at 5 µM; AID 651994; 2,500 compounds, 32% hits;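 active = mean cytotoxicity at 5 µM above about 25%, limit read from the data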;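 note: cells exposed to compound overnight for roughly 16 to 18 hours; plate controls were DMSO wells with cells for no effect and medium without cells for full effect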
# Wnt3a counter: Wnt3a reporter inhibition counter-screen. AID 651995. inhibition, % at 6.25 µM. Wnt-LIGHT cells, Wnt3a-driven luciferase reporter, luminescence. shares compounds with Gli-Sufu block. 2,500 compounds, 20% hits;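 active = mean inhibition above about 25%, limit read from the data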
# * marks the source's active call; other numbers are inactive results; . = not tested or not shown.
SMILES,Jurkat NFkB inh,697 NFkB inh,Shn3 inh set2,LMP1 NFkB inh,MITF TRPM1 inh,Gli-Sufu block,Gli-Sufu confirm,Gli cytotox,Wnt3a counter
Cc1ccc(S(=O)(=O)NCCOc2nc(N(C)C)nc(N3CCOCC3)n2)cc1,-14,1,-3,-2,2,95*,13,11,-13
O=C(C1CCN(Cc2ccc(F)cc2)CC1)N(CCc1ccccc1)Cc1ccccc1,0,5,24,-74,-26,58*,24,2,-49
Cc1ccc(N=CC2=C(O)CC(c3ccc(Cl)cc3)CC2=O)cc1 (stereo not drawn),13,-2,0,-10,-2,53,26,10,20
O=C(CCCn1nnnc1CN1CCOCC1)N1CCC(c2ccc(F)cc2)C1 (stereo not drawn),-9,-28,3,2,10,97*,21,10,-27
O=C(COC(=O)CSc1ccc(F)cc1)NC1CC1,.,.,2,12,.,.,.,.,.
Cc1ccc2c(c1)CCCN2C(=O)NC1CCCCC1,-6,-23,-29,2,4,2,.,.,.
O=S(=O)(Nc1nc2ccccc2nc1Cl)c1ccccc1C(F)(F)F,13,11,-16,9,-2,-4,.,.,.
CCN(CC)CCOc1ccc(C=NNc2nc3c([nH]2)c(=O)n(C)c(=O)n3C)cc1,.,.,-10,-2,-2,7,.,.,.
O=c1c2ccccc2oc2cc(-c3ccc4cc[nH]c4c3)ccc12,7,-98,-110,-36,-122,-24,.,.,.
Nc1ccc(Cn2ccc3c4c(N)nc(N)nc4ccc32)cc1,.,.,75,22,85*,61*,58*,17,41*
Cc1ccc(N(CC(=O)NC2CCCCCC2)S(=O)(=O)c2c(C)nn(C)c2C)cc1,-2,-15,4,0,0,3,.,.,.
C(#Cc1ccc2c(c1)COc1c3ccccc3nn1-2)c1ccccc1,-77,-109,-79,-28,-96,-36,.,.,.
CCOC(=O)NC1CCc2cc(OC)c(OC)c(OC)c2-c2ccc(SC)c(=O)cc21 (stereo not drawn),.,.,-3,0,33,55*,56*,68*,26*
CCCOc1nc2c(c(=O)n(C)c(=O)n2C)n1Cc1cccc2ccccc12,18,-70,73,7,-2,57*,58*,40*,9
Cc1cc(Br)ccc1OCc1nc(-c2cccnc2)no1,-39,-28,-61,-17,-62,-29,.,.,.
CCOC(=O)C(=O)NCC(c1cccs1)S(=O)(=O)c1ccc(Cl)cc1 (stereo not drawn),-2,-8,-14,.,2,55,32,15,21
NNC(=O)c1cc2c(ccc3ccccc32)o1,-5,-5,0,-13,4,-5,.,.,.
CN1CCCN(c2ncnc3scc(-c4ccc(F)cc4)c23)CC1,2,-3,2,2,-12,16,.,.,.
C=COCCCNc1ncnc2sc(-c3ccccc3)cc12,23,-13,52,16,6,61*,48*,39*,2
O=C(c1ccc([N+](=O)[O-])cc1)N(Cc1ccc(Cl)cc1)N1C(=O)CCCC1=O,1,11,8,1,-4,78*,90*,71*,10
COCCn1c(SCC(=O)N2CCC(C)CC2)nc2ccccc2c1=O,0,15,-6,-3,-1,-1,.,.,.
Cc1nn(C(=O)Cn2cc([N+](=O)[O-])cn2)c(C)c1Cl,0,12,-2,8,8,-2,.,.,.
CCCOc1nc2c(c(=O)n(C)c(=O)n2C)n1C,-19,10,4,3,-11,-16,.,.,.
O=S(=O)(NCc1nc2ccccc2[nH]1)c1ccccc1,3,25,-4,-1,-4,-4,.,.,.
O=C(O)c1cccc(S(=O)(=O)N(Cc2ccccc2)c2cccc(C(F)(F)F)c2)c1,-6,-10,6,-1,-11,9,.,.,.
SMILES,Jurkat NFkB inh,697 NFkB inh,Shn3 inh set2,LMP1 NFkB inh,MITF TRPM1 inh,Gli-Sufu block,Gli-Sufu confirm,Gli cytotox,Wnt3a counter
CC1CCN(c2ccccc2NC(=S)NC(=O)c2ccc(-c3cccc([N+](=O)[O-])c3)o2)CC1,-3,19,84,0,-8,79*,86*,32*,15
CCC1(OC(=O)CN(C)C)C(=O)OCc2c1cc1n(c2=O)Cc2cc3c(N)cccc3nc2-1 (stereo not drawn),.,.,-6,76*,67*,64*,63*,36*,-61
COc1cc(CNCc2ccccn2)ccc1OCC(=O)NC1CCCCC1,4,2,-6,-6,-6,68*,9,-12,-7
O=C(NC1=NCCS1)c1ccccc1OCc1ccc(F)cc1,-1,8,9,-2,-9,16,.,.,.
O=C(CSCC(=O)c1ccc([N+](=O)[O-])cc1)c1ccc([N+](=O)[O-])cc1,.,.,-1,.,.,.,.,.,.
CCNC(=O)Nc1cc(S(=O)(=O)Nc2ccc(OC)cc2)ccc1N1CCOCC1,24,-15,72,18,6,61*,61*,46*,24
COc1ccc(-c2nc(N)ncc2-c2csc(C)n2)c(O)c1,-3,-7,23,-5,10,99*,23,3,21
Cc1ccc(N=Nc2[nH]c3ccccc3c2O)cc1,-37,-29,-36,-74,-10,-37,.,.,.
COc1cccc(-n2cc3c(=O)n(C)c(=O)n(C)c3c2)c1,-22,-5,-22,-13,-16,-3,.,.,.
Cc1c(N)cc(C(=O)N2CCOCC2)cc1[N+](=O)[O-],-2,16,-34,-4,-3,93*,16,-12,14
CCCCOc1ccc(N2C(N)=NC(N)=NC23CCCCC3)cc1,18,-3,40,10,21,59*,48*,13,-7
O=C(COc1cc2oc(=O)cc(-c3ccccc3)c2cc1Cl)NCc1ccccn1,5,2,-13,-4,-11,53,7,22,8
Cc1ccc(-c2c[n+]3c(n2-c2ccccc2)CCC3)cc1,41,-28,91*,19,48,80*,83*,34*,36*
C=CCN1C(=O)c2ccccc2Sc2ccc(C(=O)NC(C)C)cc21,-37,-1,9,-12,7,-9,.,.,.

# High-throughput results deposited in PubChem BioAssay by several laboratories.
